Changes are numbered by the printed parent chain.
Assays:
Test in all cases: yeast three-hybrid, YBZ-1, SC-Leu-His + 0.5 mM 3-AT, 4 days
Conditions in all cases: tags: N-Gal4 AD-HA kept; label: inside an RPR1-promoter hybrid RNA with tandem MS2 sites; ssRNA
PUM1 PUF domain R5-PRR = PUM1 PUF domain R5-PRR (Homo sapiens, UniProt Q14671 828-1176, C1007P;Q1011R)
Method in brief: (§1)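 The interaction score is the log change in how often each variant appears, from input to selection. Frequencies came from PCR-amplified, Illumina-sequenced repeat regions of Pumilio-1 PUF domain libraries grown in strain YBZ-1 (LexA–MS2 coat fusion, HIS3 reporter) alongside matching RNA elements. Input plates were SC-Leu and selection plates were SC-Leu-His + 0.5 mM 3-AT, each for four days, and the log2 calculation used a pseudocount of 1 where a variant was absent.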

PUM1 PUF domain R5-RSK = PUM1 PUF domain R5-RSK (Homo sapiens, UniProt Q14671 828-1176, C1007R;R1008S;Q1011K)
Method in brief: as §1

PUM1 PUF domain R5-KPI = PUM1 PUF domain R5-KPI (Homo sapiens, UniProt Q14671 828-1176, C1007K;R1008P;Q1011I)
Method in brief: as §1

PUM1 PUF domain R3-RRK = PUM1 PUF domain R3-RRK (Homo sapiens, UniProt Q14671 828-1176, C935R;Q939K)
Method in brief: as §1

PUM1 PUF domain R3-LSQ = PUM1 PUF domain R3-LSQ (Homo sapiens, UniProt Q14671 828-1176, C935L;R936S)
Method in brief: as §1

PUM1 PUF domain R8-HFA = PUM1 PUF domain R8-HFA (Homo sapiens, UniProt Q14671 828-1176, N1122H;Y1123F;Q1126A)
Method in brief: as §1

PUM1 PUF domain R8-IRK = PUM1 PUF domain R8-IRK (Homo sapiens, UniProt Q14671 828-1176, N1122I;Y1123R;Q1126K)
Method in brief: as §1

PUM1 PUF domain R8-KRT = PUM1 PUF domain R8-KRT (Homo sapiens, UniProt Q14671 828-1176, N1122K;Y1123R;Q1126T)
Method in brief: as §1

PUM1 PUF domain R8-HHK = PUM1 PUF domain R8-HHK (Homo sapiens, UniProt Q14671 828-1176, N1122H;Y1123H;Q1126K)
Method in brief: as §1

PUM1 PUF domain R5-QSC = PUM1 PUF domain R5-QSC (Homo sapiens, UniProt Q14671 828-1176, C1007Q;R1008S;Q1011C)
Method in brief: as §1

PUM1 PUF domain R5-SGC = PUM1 PUF domain R5-SGC (Homo sapiens, UniProt Q14671 828-1176, C1007S;R1008G;Q1011C)
Method in brief: as §1

PUM1 PUF domain R8-KHA = PUM1 PUF domain R8-KHA (Homo sapiens, UniProt Q14671 828-1176, N1122K;Y1123H;Q1126A)
Method in brief: as §1

PUM1 PUF domain R6-EWV = molecular target: T1, PUM1 PUF domain R6-EWV (Homo sapiens, UniProt Q14671 828-1176, N1043E;Y1044W;Q1047V)
T1 sequence: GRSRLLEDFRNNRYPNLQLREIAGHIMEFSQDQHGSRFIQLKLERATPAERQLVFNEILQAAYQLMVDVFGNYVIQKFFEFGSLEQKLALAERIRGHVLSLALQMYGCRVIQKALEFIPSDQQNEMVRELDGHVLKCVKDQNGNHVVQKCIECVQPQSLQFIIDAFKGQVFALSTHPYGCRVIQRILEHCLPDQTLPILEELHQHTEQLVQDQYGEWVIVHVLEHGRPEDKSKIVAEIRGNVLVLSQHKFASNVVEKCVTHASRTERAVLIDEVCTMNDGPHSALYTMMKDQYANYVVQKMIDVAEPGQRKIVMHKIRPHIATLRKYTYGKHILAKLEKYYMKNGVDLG
Method in brief: as §1

PUM1 PUF domain R7-DFE = PUM1 PUF domain R7-DFE (Homo sapiens, UniProt Q14671 828-1176, S1079D;N1080F)
Method in brief: as §1

PUM1 PUF domain R6-NRK = molecular target: T2, PUM1 PUF domain R6-NRK (Homo sapiens, UniProt Q14671 828-1176, Y1044R;Q1047K)
T2 sequence: T1 sequence with E216N, W217R, V220K
Method in brief: as §1

PUM1 PUF domain R6-SFV = molecular target: T3, PUM1 PUF domain R6-SFV (Homo sapiens, UniProt Q14671 828-1176, N1043S;Y1044F;Q1047V)
T3 sequence: T1 sequence with E216S, W217F
Method in brief: as §1

PUM1 PUF domain R4-AGY = PUM1 PUF domain R4-AGY (Homo sapiens, UniProt Q14671 828-1176, N971A;H972G;Q975Y)
Method in brief: as §1

PUM1 PUF domain R7-GVV = PUM1 PUF domain R7-GVV (Homo sapiens, UniProt Q14671 828-1176, S1079G;N1080V;E1083V)
Method in brief: as §1

PUM1 PUF domain R1-KMV = PUM1 PUF domain R1-KMV (Homo sapiens, UniProt Q14671 828-1176, S863K;R864M;Q867V)
Method in brief: as §1

PUM1 PUF domain R6-RVT = molecular target: T4, PUM1 PUF domain R6-RVT (Homo sapiens, UniProt Q14671 828-1176, N1043R;Y1044V;Q1047T)
T4 sequence: T1 sequence with E216R, W217V, V220T
Method in brief: as §1

## GGCUAGAACUAGUGGAUCCCCCGGCGCCCGGCGGCUCGAGCCCGGGUAAGUGUUAAUAGUCUGCAUGCCGCCGGGCGCCAUGCCUGCAGGUCGACUCUAGAAAACAUG
PUM1 PUF domain R5-PRR
  binding signal: 3.23 log2 enrichment (interaction score)

## GGCUAGAACUAGUGGAUCCCCCGGCGCCCGGCGGCUCGAGCCCGGGUAAGUGUCAAUAGUCUGCAUGCCGCCGGGCGCCAUGCCUGCAGGUCGACUCUAGAAAACAUG
PUM1 PUF domain R5-PRR
  binding signal: 0.75 log2 enrichment (interaction score)
PUM1 PUF domain R5-RSK
  binding signal: 3.23 log2 enrichment (interaction score)
PUM1 PUF domain R5-KPI
  binding signal: 5.02 log2 enrichment (interaction score)

## GGCUAGAACUAGUGGAUCCCCCGGCGCCCGGCGGCUCGAGCCCGGGUAAGUGUAAUUAGUCUGCAUGCCGCCGGGCGCCAUGCCUGCAGGUCGACUCUAGAAAACAUG
PUM1 PUF domain R3-RRK
  binding signal: 4.07 log2 enrichment (interaction score)
PUM1 PUF domain R3-LSQ
  binding signal: 4.75 log2 enrichment (interaction score)

## GGCUAGAACUAGUGGAUCCCCCGGCGCCCGGCGGCUCGAGCCCGGGUAAGCGUAAAUAGUCUGCAUGCCGCCGGGCGCCAUGCCUGCAGGUCGACUCUAGAAAACAUG
PUM1 PUF domain R8-HFA
  binding signal: 3.45 log2 enrichment (interaction score)
PUM1 PUF domain R8-IRK
  binding signal: 2.54 log2 enrichment (interaction score)
PUM1 PUF domain R8-KRT
  binding signal: 2.71 log2 enrichment (interaction score)
PUM1 PUF domain R8-HHK
  binding signal: 3.15 log2 enrichment (interaction score)

## GGCUAGAACUAGUGGAUCCCCCGGCGCCCGGCGGCUCGAGCCCGGGUAAGUGUGAAUAGUCUGCAUGCCGCCGGGCGCCAUGCCUGCAGGUCGACUCUAGAAAACAUG
PUM1 PUF domain R5-PRR
  binding signal: 2.13 log2 enrichment (interaction score)
PUM1 PUF domain R5-QSC
  binding signal: 3.71 log2 enrichment (interaction score)
PUM1 PUF domain R5-SGC
  binding signal: 2.36 log2 enrichment (interaction score)

## GGCUAGAACUAGUGGAUCCCCCGGCGCCCGGCGGCUCGAGCCCGGGUAAGUGUAAAUAGUCUGCAUGCCGCCGGGCGCCAUGCCUGCAGGUCGACUCUAGAAAACAUG
PUM1 PUF domain R8-KHA
  binding signal: 3.55 log2 enrichment (interaction score)
PUM1 PUF domain R8-HFA
  binding signal: 2.13 log2 enrichment (interaction score)
PUM1 PUF domain R5-PRR
  binding signal: 2.16 log2 enrichment (interaction score)
PUM1 PUF domain R6-EWV
  binding signal: 1.65 log2 enrichment (interaction score)
PUM1 PUF domain R7-DFE
  binding signal: 2.67 log2 enrichment (interaction score)
PUM1 PUF domain R6-NRK
  binding signal: 3.68 log2 enrichment (interaction score)
PUM1 PUF domain R6-SFV
  binding signal: 3.58 log2 enrichment (interaction score)
PUM1 PUF domain R8-KRT
  binding signal: 1.36 log2 enrichment (interaction score)
PUM1 PUF domain R4-AGY
  binding signal: 3.24 log2 enrichment (interaction score)

## GGCUAGAACUAGUGGAUCCCCCGGCGCCCGGCGGCUCGAGCCCGGGUAAGUGAAAAUAGUCUGCAUGCCGCCGGGCGCCAUGCCUGCAGGUCGACUCUAGAAAACAUG
PUM1 PUF domain R6-EWV
  binding signal: 3.43 log2 enrichment (interaction score)

## GGCUAGAACUAGUGGAUCCCCCGGCGCCCGGCGGCUCGAGCCCGGGUAAGUUUAAAUAGUCUGCAUGCCGCCGGGCGCCAUGCCUGCAGGUCGACUCUAGAAAACAUG
PUM1 PUF domain R7-GVV
  binding signal: 2.6 log2 enrichment (interaction score)

## GGCUAGAACUAGUGGAUCCCCCGGCGCCCGGCGGCUCGAGCCCGGGUAAGUGUAAAUCGUCUGCAUGCCGCCGGGCGCCAUGCCUGCAGGUCGACUCUAGAAAACAUG
PUM1 PUF domain R1-KMV
  binding signal: 3.19 log2 enrichment (interaction score)

## GGCUAGAACUAGUGGAUCCCCCGGCGCCCGGCGGCUCGAGCCCGGGUAAGUGCAAAUAGUCUGCAUGCCGCCGGGCGCCAUGCCUGCAGGUCGACUCUAGAAAACAUG
PUM1 PUF domain R6-RVT
  binding signal: 4.2 log2 enrichment (interaction score)

— article PMC8384837, “Expanding the binding specificity for RNA recognition by a PUF domain”
